Reference: the supplement of paper PMC7411640
Counter-ions that a name gives are not always drawn.

System: MDA-MB-468
Assay: phospho-S6 immunofluorescence (DAPI-normalised), per-plate z-score; higher = higher phospho-S6 signal (less pathway suppression)
Details: 24 h
Experimental: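 GPCR-targeted compound library (MedChemExpress HY-L006) tested on MDA-MB-468 PTEN-null TNBC cells in 384-well plates at 0.1, 1 or 10 uM, combined with vehicle, GDC0941 450 nM or lapatinib 1 uM, for 24 h. Phospho-S6 (S240/244) immunofluorescence normalised to DAPI and expressed as a per-plate z-score; values are the mean of biological triplicates.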

| Structure (SMILES) | phospho-S6 immunofluorescence (z-score) (co-treatment: GDC0941 450 nM) | phospho-S6 immunofluorescence (z-score) (co-treatment: lapatinib 1 uM) | phospho-S6 immunofluorescence (z-score) (co-treatment: vehicle) |
| --- | --- | --- | --- |
| O=C(N[C@H]1CCN(C(=O)c2cc(C(F)(F)F)cc(C(F)(F)F)c2)[C@H](Cc2ccc(Cl)cc2)C1)c1ccnc2ccccc12 (compound 10 µM) | -1.97 | -1.9 | -1.44 |
| CC(ONC(=O)c1cc(C(F)(F)F)cc(C(F)(F)F)c1)C(=O)Nc1ccc(Cl)cc1 (configuration not stated) (compound 10 µM) | -3.03 | -1.73 | -2.5 |
| CC(COc1ccccc1)N(CCCl)Cc1ccccc1 (configuration not stated) [Phenoxybenzamine (hydrochloride)] (compound 10 µM) | 0.33 | -0.04 | 0.39 |
| CCCCc1ccc(NS(=O)(=O)c2ccc(F)cc2)cc1 (compound 10 µM) | -3.59 | -8.48 | -10.2 |
| CCCN(CCC)CCc1cccc2c1CC(=O)N2 [Ropinirole (hydrochloride)] (compound 10 µM) | 0.64 | 1.04 | 1.01 |
| CC[C@H](C)[C@H](NC(=O)[C@H](Cc1ccc(O)cc1)NC(=O)[C@@H]1CCCN1C(=O)[C@@H](NC(=O)[C@@H](N)CCCCN)[C@@H](C)CC)C(=O)N[C@@H](CC(C)C)C(=O)O [Neuromedin N] (compound 10 µM) | 0.27 | -0.01 | -0.38 |
| CCN(CC)CC#CCOC(=O)C(O)(c1ccccc1)C1CCCCC1 (configuration not stated) [Oxybutynin (chloride)] (compound 10 µM) | 1.35 | 0.51 | 0.53 |
| COC(=O)[C@@H]1[C@H]2C[C@H]3c4[nH]c5ccccc5c4CCN3C[C@@H]2CC[C@@H]1O [Yohimbine (Hydrochloride)] (compound 10 µM) | 0.62 | 0.56 | 1.59 |
| NC[C@H](O)c1ccc(O)c(O)c1 [Norepinephrine (bitartrate monohydrate)] (compound 10 µM) | 0.52 | 1.81 | 0.17 |
| CCN(CC)CCCC(C)Nc1nc(C)cc(Nc2ccc3nc(C)cc(N)c3c2)n1 (configuration not stated) (compound 10 µM) | 0.95 | 1.82 | 0.49 |
| CC(C)(Cc1ccc2ccccc2c1)NC[C@@H](O)COc1cccc(Cl)c1C#N (compound 10 µM) | -3.37 | -8.76 | -10.1 |
| CN(C)CCc1c[nH]c2ccc(C[C@H]3COC(=O)N3)cc12 [Zolmitriptan] (compound 10 µM) | 0.87 | 0.6 | -0.48 |
| CC1(C)O[C@@H]2[C@@H](CO[C@@]3(COS(N)(=O)=O)OC(C)(C)O[C@@H]23)O1 [Topiramate] (compound 10 µM) | -0.24 | 0.19 | -0.31 |
| OC[C@H]1O[C@@H](n2cnc3c(N[C@H]4CCC[C@@H]4O)ncnc32)[C@H](O)[C@@H]1O (compound 10 µM) | 0.54 | 0.82 | 0.2 |
| CCN1CCC[C@H]1CNC(=O)c1cc(S(N)(=O)=O)ccc1OC [Levosulpiride] (compound 10 µM) | 0.22 | 0.89 | -0.63 |
| CCC(=O)NC[C@@H]1C[C@H]1c1cccc2c1CCO2 [Tasimelteon] (compound 10 µM) | -1.06 | -0.25 | 0.27 |
| CC(C)(C)C(=O)C(=Nc1ccc(Cl)cc1)NNc1ccc(Cl)cc1 (compound 10 µM) | -3.52 | -6.25 | -3.76 |
| COc1cc(N)cn[n+]1-c1ccccc1 [Amezinium (methylsulfate)] (compound 10 µM) | -0.21 | 1.19 | 0.03 |
| CCNC(=O)[C@@H]1CCCN1C(=O)[C@H](CCCNC(=N)N)NC(=O)[C@H](CC(C)C)NC(=O)[C@@H](CC(C)C)NC(=O)[C@H](Cc1ccc(O)cc1)NC(=O)[C@H](CO)NC(=O)[C@H](Cc1c[nH]c2ccccc12)NC(=O)[C@H](Cc1c[nH]cn1)NC(=O)[C@@H]1CCC(=O)N1 [Leuprolide (Acetate)] (compound 10 µM) | 0.41 | -0.17 | 0.11 |
| CN1CCC[C@@H]1CCO[C@](C)(c1ccccc1)c1ccc(Cl)cc1 [Clemastine (fumarate)] (compound 10 µM) | 0.73 | -3.01 | 1.46 |
| N=C(N)NCCC[C@H](NC(=O)[C@H](Cc1ccccc1)NC(=O)[C@@H]1CCCN1C(=O)[C@H](CO)NC(=O)[C@H](Cc1ccccc1)NC(=O)CNC(=O)[C@@H]1CCCN1C(=O)[C@@H]1CCCN1C(=O)[C@@H](N)CCCNC(=N)N)C(=O)O [Bradykinin] (compound 10 µM) | -0.14 | 0.5 | -0.36 |
| Cc1cc(C(C)(C)C)c(O)c(C)c1CC1=NCCN1 [Oxymetazoline (hydrochloride)] (compound 10 µM) | 0.28 | -0.17 | -0.03 |
| CCC(=O)NCC[C@@H]1CCc2ccc3c(c21)CCO3 [Ramelteon] (compound 10 µM) | -0.04 | -0.4 | 0.21 |
| COc1cccc(-c2c(C)n(Cc3c(F)cccc3C(F)(F)F)c(=O)n(C[C@H](NCCCC(=O)O)c3ccccc3)c2=O)c1F [Elagolix] (compound 10 µM) | 0.62 | -0.03 | 0.51 |
| Cc1cncc(CN2CCC(=C3c4ccc(Cl)cc4CCc4cccnc43)CC2)c1 [Rupatadine (Fumarate)] (compound 10 µM) | -1.47 | -2.09 | -1.45 |

| Structure (SMILES) | phospho-S6 immunofluorescence (z-score) (co-treatment: GDC0941 450 nM) | phospho-S6 immunofluorescence (z-score) (co-treatment: lapatinib 1 uM) | phospho-S6 immunofluorescence (z-score) (co-treatment: vehicle) |
| --- | --- | --- | --- |
| O=C(N[C@@H]1CC[C@@H](c2cccc(F)c2F)CN(CC(F)(F)F)C1=O)N1CCC(n2c(=O)[nH]c3ncccc32)CC1 (compound 10 µM) | 0.18 | 0.53 | -0.42 |
| CC(=O)OCC(=O)[C@@]1(O)[C@H](C)C[C@H]2[C@@H]3CCC4=CC(=O)C=C[C@]4(C)[C@@]3(F)[C@@H](O)C[C@@]21C [Dexamethasone (acetate)] (compound 10 µM) | 0.07 | 0.45 | 1.18 |
| O=C(Nc1cc(Cl)cc(Cl)c1)[C@H]1CCCC[C@H]1C(=O)O (compound 10 µM) | 0.83 | 0.12 | 0.42 |
| CCC(=O)O[C@]1(C(=O)SCF)[C@H](C)C[C@H]2[C@@H]3C[C@H](F)C4=CC(=O)C=C[C@]4(C)[C@@]3(F)[C@@H](O)C[C@@]21C [Fluticasone (propionate)] (compound 10 µM) | 0.26 | -0.29 | -0.43 |
| CCCN(CCc1cccs1)[C@H]1CCc2c(O)cccc2C1 [Rotigotine (Hydrochloride)] (compound 10 µM) | -0.16 | 0.3 | -0.63 |
| OCCN1CCN(CCCN2c3ccccc3Sc3ccc(C(F)(F)F)cc32)CC1 [Fluphenazine (dihydrochloride)] (compound 10 µM) | -3.94 | -6.77 | -2.87 |
| CCCCN1CCC(CNC(=O)c2c3n(c4ccccc24)CCCO3)CC1 [Piboserod] (compound 10 µM) | -0.39 | -0.44 | 0.08 |
| COc1cc(/C=C/C(=O)O)ccc1O [Ferulic acid (sodium)] (compound 10 µM) | 0.56 | 0.36 | 0.33 |
| C[N+]1(C)[C@@H]2CC[C@H]1C[C@@H](OC(=O)C(O)c1ccccc1)C2 (some centres not stated) [Homatropine (methylbromide)] (compound 10 µM) | 0.87 | 1.2 | 1.2 |
| O=C1NCC2(CCN(CCc3ccccc3)CC2)O1 [Fenspiride (Hydrochloride)] (compound 10 µM) | 0.59 | 0.67 | 1.01 |
| CC(C(=O)Nc1cc(C#N)ccc1CCCC(=O)O)c1ccc(F)c2ccccc12 (configuration not stated) (compound 10 µM) | -3.03 | -2.8 | -0.03 |
| COc1cc(N)c(Cl)cc1C(=O)NC1CCN(Cc2ccccc2)CC1 [Clebopride (malate)] (compound 10 µM) | 0.46 | -0.14 | 0.29 |
| N=C(N)N/N=C/c1c(Cl)cccc1Cl [Guanabenz (Acetate)] (compound 10 µM) | 0.61 | -0.12 | -0.2 |
| OCc1ccc(-c2nn(Cc3ccccc3)c3ccccc23)o1 [Lificiguat] (compound 10 µM) | 3.23 | 2.82 | 0.54 |
| O=C(Nc1ccc(Cl)cc1CN1C(=O)c2ccccc2C1=O)c1ccccc1O (compound 10 µM) | -1.83 | -0.3 | -0.57 |
| CC(C)(Cc1nc(-c2ccc(O)cn2)no1)C(=O)NC1=C(C(=O)O)CCCC1 (compound 10 µM) | 0.73 | 0.37 | 1.12 |
| Clc1ccc(Cn2c(CN3CCCC3)nc3ccccc32)cc1 [Clemizole (hydrochloride)] (compound 10 µM) | -3.06 | 0.26 | -1.37 |
| CN1CCN2c3c(cccc31)[C@@H]1CN(CCCC(=O)c3ccc(F)cc3)CC[C@@H]12 [lumateperone (Tosylate)] (compound 10 µM) | -3.44 | -3.22 | -5.62 |
| c1ccc(CN(CC2=NCCN2)c2ccccc2)cc1 [Antazoline (hydrochloride)] (compound 10 µM) | 0.27 | 0.23 | 1.23 |
| CC[C@@H]1C(=O)OC[C@@H]1Cc1cncn1C [Pilocarpine (Hydrochloride)] (compound 10 µM) | -0.79 | -0.13 | -0.68 |
| C[C@]12C=CC(=O)C=C1CC[C@@H]1[C@@H]2[C@@H](O)C[C@@]2(C)[C@H]1CC[C@]2(O)C(=O)CO [Prednisolone] (compound 10 µM) | 0.01 | 1.18 | 0.05 |
| CN/C(=N\CCSCc1nc[nH]c1C)NC#N [Cimetidine] (compound 10 µM) | 0.86 | 0.64 | -0.63 |
| Cc1nc2c([nH]1)-c1ccccc1N(C(=O)c1ccc(NC(=O)c3ccccc3-c3ccccc3)cc1)CC2 [Conivaptan (hydrochloride)] (compound 10 µM) | 0.65 | 0.52 | 0.94 |
| OC(CCN1CCCCC1)(c1ccccc1)C1CCCCC1 (configuration not stated) [Trihexyphenidyl (hydrochloride)] (compound 10 µM) | -0.3 | -0.52 | 0.56 |
